Assay results: PubChem BioAssay AID2537 (National Center for Advancing Translational Sciences (NCATS), 2010)
Results filed as inconclusive are left out. The source made the active and inactive calls. Calls come from the whole dose curve; as a rule, active = well fitted inhibition curve with a large enough effect; inconclusive = small, poorly fitted or top-dose-only effect; inactive = no such curve, though single readings can be large or run the other way.

target: Polyunsaturated fatty acid lipoxygenase ALOX15B (Homo sapiens) (UniProt O15296); test: Confirmation qHTS Assay for Inhibitors of 15-hLO-2 (15-human lipoxygenase 2); conditions: purified 15hLO-2, xylenol orange hydroperoxide absorbance; series mostly up to 57.1 µM; activity change, negative = inhibition: at the top concentration
Experimental: Human lipoxygenase 15hLO-2 is a member of the closely related lipoxygenase family of enzymes which catalyze the site-specific oxidation of arachidonic acid to various hormone precursor molecules and as such is a candidate for drug development in a variety of disease areas, such as cancer and inflammation. Inhibition of 15hLO-2 activity was screened by utilizing arachidonic acid as a substrate. The extent of hydroperoxide product formation was measured by a secondary chromogenic reaction in which xylenol orange (XO, Sigma-Aldrich, cat. number 39,818-7) reacts with the ferric ions produced from the reaction between the hydroperoxide and ferrous ions. The Fe(III)-XO complex is characterized with red-shifted absorbance at 560 nm. A purified preparation of human 15hLO-2 was supplied by Professor Ted Holman, University of California, Santa Cruz. NIH Molecular Libraries Screening Centers Network [MLSCN] NIH Chemical Genomics Center [NCGC] MLSCN Grant: MH081283-01A1 PI Name: Holman, T.R., University of California, Santa Cruz
Assay Protocol: Buffer: 25 mM Hepes pH 7.5, 0.01% Triton X-100. Reagents/Controls: Buffer in columns 3 and 4 as negative control (no enzyme). Substrate solution: 45 uM arachidonic acid (Sigma-Aldrich, St. Louis, MO) final concentration dispensed throughout the plate. Enzyme: 50 nM 15hLO-2 final concentration in columns 1, 2, 5-48. Column 1 is neutral (100% activity). Column 2 contained pin-transferred titration of NDGA (nordihidroguaiaretic acid, Sigma-Aldrich, N 5023, top concentration 10 mM in DMSO, then 1:2 dilution in duplicate). (Dilution factor: 23 nL into 4 uL.) Chromogenic detection reagent (divalent iron/xylenol orange, Fe-XO): 200 uM xylenol orange plus 300 uM ferrous ammonium sulfate prepared freshly in 50 mM sulfuric acid. Assay Steps: Three uL of enzyme were dispensed to 1536-well Greiner black clear bottom plates. Compounds and controls (23 nL) were transferred via Kalypsys PinTool. The plates were incubated for 15 min at room temperature, and then 1 uL of substrate solution was added to start the reaction. After room temperature incubation for 90 minutes, 4 uL of Fe-XO solution was added to each well followed by a short spin (1000 rpm, 15 sec) and the plates were then incubated for 30 min. The absorbance at 405 and 573 nm were measured using ViewLux (Perkin-Elmer) High-throughput CCD imager and absorbance protocol settings. The 573-to-405 absorbance ratio was used to compute reaction progress.

Chain of Polyunsaturated fatty acid lipoxygenase ALOX15B (Homo sapiens) (O15296 whole entry, looked up): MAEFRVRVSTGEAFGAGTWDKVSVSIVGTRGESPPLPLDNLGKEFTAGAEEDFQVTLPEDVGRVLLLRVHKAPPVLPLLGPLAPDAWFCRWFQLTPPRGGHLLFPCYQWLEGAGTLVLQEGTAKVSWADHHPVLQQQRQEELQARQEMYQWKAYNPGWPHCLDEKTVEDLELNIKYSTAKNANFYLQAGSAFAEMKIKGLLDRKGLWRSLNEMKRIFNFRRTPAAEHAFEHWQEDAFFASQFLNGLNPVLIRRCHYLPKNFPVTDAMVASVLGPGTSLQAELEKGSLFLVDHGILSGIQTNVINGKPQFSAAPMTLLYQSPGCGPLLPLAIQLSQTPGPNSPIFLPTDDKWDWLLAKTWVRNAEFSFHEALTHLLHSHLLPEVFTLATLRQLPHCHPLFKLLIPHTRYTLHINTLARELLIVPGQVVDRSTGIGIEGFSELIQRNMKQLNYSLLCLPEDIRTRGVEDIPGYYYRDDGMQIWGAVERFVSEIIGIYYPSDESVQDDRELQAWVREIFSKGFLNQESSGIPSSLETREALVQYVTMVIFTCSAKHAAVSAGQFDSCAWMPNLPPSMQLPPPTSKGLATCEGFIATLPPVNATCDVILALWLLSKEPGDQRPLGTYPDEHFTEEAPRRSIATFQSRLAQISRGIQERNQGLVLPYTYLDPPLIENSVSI

Activity change, negative = inhibition, inactive:
COCCSc1ccccc1C(=O)NCc1ccco1 -8.59%
O=C(Nc1cccc(F)c1)N1CCCC2(CCN(C(=O)c3ccco3)CC2)C1 -1.77%
CN(C)/C=C/C(=O)c1ccc(Cl)cc1 -5.09%
CCOc1cc(-c2cc(-c3ccc(N)cc3)nc(N)c2C#N)ccc1O -14.9%
NC(=O)c1cccc2c3c([nH]c12)CCCC3 -5.98%
COc1cccc(-c2nccc(NCc3ccccc3OC)n2)c1 -34.6%
Cc1cccc(CNc2ncnc3ccc(-c4ccc5c(c4)OCO5)cc23)c1 7.52%
CN1CCN(C(c2cccnc2)c2ccc3cccnc3c2O)CC1 (configuration not stated) 0.164%
O=c1c(-c2ccc3c(c2)OCCO3)coc2cc(O)cc(O)c12 -10.2%
Oc1ccc2ccccc2c1CNc1cnc2ccccc2c1 -10.2%
N=c1c(C(=O)NC2CCCC2)cc2c(=O)n3ccccc3nc2n1C1CCCC1 -11.1%

Potency, active:
CC1=CC(C)(C)Nc2ccc(OC(=O)CN3C(=O)c4cccc5cccc(c45)C3=O)cc21 12.6 µM
